Pol eta inh – DNA polymerase eta (human) inhibition. Q9Y253. recombinant Pol eta, fluorescent DNA replication assay. Potency, µM (titrated, usually from 114 µM), usual class: inhibitors. 1.2% of 390,000 active. AID 588591
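Pol eta at 10 nM preincubated with compounds 15 min at room temperature; reaction started with fluorescent substrate (50 nM final) and read kinetically at 0 and 10 min.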
WRN helicase inh – WRN helicase (human) inhibition. WRN helicase unwinding, fluorescent forked duplex, kinetic. 0.46% of 360,000 active. Potency, µM (series often up to 114 µM), most hits filed as inhibitors; further: nearly all actives have a fitted effect of over 55% in size
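Kinetic fluorescence helicase assay: unwinding of a quenched forked DNA duplex (100 nM final) with 2 mM ATP final raises red fluorescence (525/598 nm). Compounds sat 15 min at room temperature with 20 nM WRN beforehand.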
Pol beta inh – DNA polymerase beta (human) inhibition. Pol beta primer extension/strand displacement, fluorescence kinetic. Potency, µM (top dose mostly 114 µM), most hits filed as inhibitors. P06746. 1.3% of 340,000 active
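Pol beta (10 nM) was preincubated with compound for 15 min at room temperature. The reaction was then started with 50 nM substrate and read immediately and after a further 10 min at room temperature.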
Pol kappa inh – DNA polymerase kappa (human) inhibition; 0.53% of 400,000 active; Q9UBT6; Potency, µM (highest dose often 107 µM), usual class: inhibitors; purified Pol kappa, fluorescent DNA synthesis assay, 10 min; AID 588579
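Here, compound and 10 nM enzyme are combined for 15 min at room temperature; adding 50 nM substrate (final) starts DNA synthesis, tracked by fluorescence at 0 and 10 min against buffer-only wells.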
POLI inh – inhibitors of human DNA polymerase iota; Q9UNA4; Pol iota fluorescent replication assay, 10 min; Potency, µM (highest dose often 115 µM), hits mostly inhibitors; 1% of 390,000 active
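Pol iota at 10 nM preincubated 15 min with compounds at room temperature; reaction started with fluorescent substrate, 50 nM final. Fluorescence read kinetically at 0 and 10 min; buffer-only wells as negative control.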
PI5P4Ka inh – PI5P4K alpha (human) kinase inhibition; AID 652105; PI5P4Kalpha enzyme, ADP-Glo luminescence, 60 min; hits give low values; P48426; 1.2% of 330,000 active; max response, %; active means max response of -50% or lower; inconclusive means between -30% and -50%; inactive means -30% or higher; further: value at the top dose of about 77 µM
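qHTS, 1536-well: enzyme/substrate mix, compound by pin tool, 5 microM ATP final; RT 60 min; ADP-Glo reagents 1 (45 min) then 2 (30 min); luminescence.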
A number is an active result; – = inactive; ? = inconclusive; · = no result shown; [ ] = dose if it differs, or a comment. Only some compounds are listed: those with a hit (about 2.8% of all), similar ones and a draw of the others. Unless noted, the call rests on the fitted dose curve; in most records, active means well fitted curve in the direction sought with a large enough effect; inconclusive means small, poorly fitted or top-dose-only effect, or another doubt; inactive means no such curve, though single readings can be large; an effect the other way counts as inactive or inconclusive.

SMILES	Pol eta inh	WRN helicase inh	Pol beta inh	Pol kappa inh	POLI inh	PI5P4Ka inh
CC(Sc1n[nH]c(-c2cccs2)n1)C(=O)Nc1ccc(C(N)=O)cc1 (stereo unspecified)	–	–	·	–	–	–
COc1ccc(Nc2c3ccccc3nc3ccccc23)cc1	–	?	?	–	?	–
COc1cccc(CNC(=O)C(Cc2ccccc2)NS(=O)(=O)c2ccc3c(c2)CCN3C(C)=O)c1 (stereo unspecified)	–	·	–	–	–	·
Cc1ccc(NC(=O)/C=C/c2ccc(Cl)cc2)c(Br)c1	–	·	–	–	–	·
O=C1ON=C(c2ccccc2)/C1=C\c1ccco1	–	–	32µM	–	–	–
COc1cc(/C=N/NC(=O)c2ccc(-n3cccc3)cc2)ccc1O	22µM	–[11.6 µM]	13µM	?	89µM	?
Cn1c(=O)[nH]c(NCCc2ccc(O)cc2)c([N+](=O)[O-])c1=O	–	–	·	–	–	-71
COc1ccc(/C=C/C(=O)NC(=S)Nc2ccc(S(=O)(=O)Nc3cc(OC)ncn3)cc2)cc1	–	–	–	–	?	–
O=C(O)CCn1cc(/C=C2\SC(=S)NC2=O)c(-c2ccccc2)n1	–	–	–	–	–	?
N#C/C(=C\c1ccc(-c2ccc([N+](=O)[O-])cc2)o1)C(=O)Nc1nc(-c2cccs2)cs1	32µM	–	?	?	14µM	?
COc1ccc(C(=O)N(C)CCOc2ccc(Cl)cc2)cc1S(=O)(=O)N1CCCC1	–	–	·	·	·	–
CCNc1nc(NCC)n2c(SCC(=O)Nc3ccccc3)nnc2n1	–	–	–	–	–	–
Cc1nc2ccc(NC(=O)[C@H](C)N3C(=O)C4CC=CCC4C3=O)cc2s1 (stereo partly specified)	–	–	·	–	–	–
O=C(CCCN1C(=O)/C(=C/c2cccs2)SC1=S)NNC(=O)c1ccncc1	?	–	25µM	–	?	–
COc1ccc2cc(C(=O)Nc3ccccc3)sc(=O)c2c1OC	?	–	22.4µM	?	–	–
COc1ccc(-c2ccc(CCC(=O)O)n2NC(N)=O)cc1	–	–	–	–	–	–
COc1ccc(CNC(=O)C(Cc2ccccc2)NS(=O)(=O)c2ccc3c(c2)CCN3C(C)=O)cc1 (stereo unspecified)	–	·	25µM	–	?	·
O=C1NC[C@H](CCCCN2CCN(Cc3ccccc3)C(=O)C2=O)N(CCc2ccccc2)C1=O	·	–	·	·	·	–
O=C(O)Cn1cc(/C=C/[N+](=O)[O-])c2ccccc21	45µM	–[11.6 µM]	–	–	28µM	–
Cc1ccc(NC2=C(N3CCOCC3)C(=O)c3ccccc3C2=O)cc1	–	–	14µM	–	8.9µM	·
CCN(CC)CCNC(=O)c1cc2c(-c3cccc(OC)c3)nn(C)c2s1	–	–	71µM	–	?	–
O=C(CSc1nc(-c2ccc(F)cc2)cs1)NC(=O)NCc1ccco1	?	–	?	–	50µM	·
CC1C(=O)N(Cc2cn(Cc3ccco3)nn2)CCS(=O)(=O)N1Cc1ccc(-c2cccnc2)cc1 (stereo unspecified)	·	50µM	·	·	·	?
Cc1cc2c(=O)n(C)c(SCC(=O)Nc3ccccc3)nc2s1	–	–	–	–	–	–
Cc1ccc2nc(-c3ccc(N4C(=NC(=O)CCC(=O)O)SC5CS(=O)(=O)CC54)cc3)sc2c1 (stereo unspecified)	3.5µM	?	?	?	?	?
SMILES	Pol eta inh	WRN helicase inh	Pol beta inh	Pol kappa inh	POLI inh	PI5P4Ka inh
CC(C)C(NC(=O)Cc1ccccc1)C(=O)N1CCN(c2cccc(Cl)c2)CC1 (stereo unspecified)	–	–	·	–	–	–
O=C1C2C3C=CC(CC3)C2S(=O)(=O)C2C3C=CC(CC3)C12 (stereo unspecified)	–	–	·	·	·	–
O=C(O)c1ccccc1N/N=C\c1ccnc2ccccc12	?	–	?	–	–	-68.2
Cc1ccc2oc(C(=O)N(Cc3sccc3C)C3CCS(=O)(=O)C3)c(C)c2c1 (stereo unspecified)	·	·	?	–	–	·
O=C(O)C1CCCCC1C(=O)Nc1nc(-c2ccc(Cl)s2)cs1 (stereo unspecified)	45µM	–	16µM	?	?	?
COc1ccc(C2=CC(=O)N(Nc3ccccc3)C2=O)cc1	–	–	–	–	–	–
COc1ccc(O)c(C(=O)C2c3ccccc3C(=O)N2c2ccc(C)cc2)c1 (stereo unspecified)	–	50µM	–	–	–	–
NNC(=O)CCC(=O)Nc1ccccc1	–	–	–	–	–	–
C=C/C(C)=C/C[C@H]1C(=C)CCC2[C@](C)(C(=O)O)CCC[C@@]21C (stereo partly specified)	8.9µM	–	·	?	?	–
O=C1C(=O)N(C2CCN(C(=O)c3ccc(F)cc3)CC2)CCN1Cc1ccc(F)cc1	–	·	–	–	–	·
CCN(CC)c1nc(N)c2c(N)n(-c3ccccc3C)c(=S)c(C#N)c2c1C#N	45µM	?	–	?	?	?
O=C(CSc1nnc(NC(=O)C2CC(=O)N(c3ccccc3)C2)s1)NCc1ccco1 (stereo unspecified)	?	–	89µM	?	50µM	?
Cc1ccc(OCc2nnc(SC(C)C(=O)O)n2-c2ccccc2)cc1 (stereo unspecified)	–	–	–	–	–	–
O=C(NNC(=O)c1ccc(-c2ccccc2)cc1)Nc1ccc(F)cc1F	–	–	25µM	–	–	–
Cc1ccc(N=Cc2cc3c(cc2[N+](=O)[O-])OCO3)cc1[N+](=O)[O-]	?	–	·	?	?	-65
Cc1oc(C(=O)O)cc1COc1ccc2c(C)cc(=O)oc2c1	22µM	–	?	–	–	–
Cc1ccc(-c2csc(N3N=C(c4ccccc4)/C(=C\c4ccc(N(C)C)cc4)C3=O)n2)cc1	·	·	50µM	·	·	·
CN1CCN(C(=O)CCc2nc3ccccc3n2-c2ccccc2)CC1	–	–	–	–	–	–
CCOC(=O)C(=Cc1ccccc1)C(=O)OCC	·	·	·	–	·	·
CC1Cc2ccccc2N1C(=O)CSc1nnc(-c2cccc(Cl)c2)o1 (stereo unspecified)	·	·	–	–	–	·
COc1ccc(-c2cnc3c(NC(C)=O)cc(-c4cccc(C(=O)NCCN(C)C)c4)cn23)cc1OC	·	25µM	·	·	·	–
O=C1CN(C(=O)COC(=O)c2ccccc2NCc2ccco2)c2ccccc2N1	–	–	–	–	–	–
O=C(CSc1ccc(-c2nc3ccccc3[nH]2)cn1)Nc1ccc2c(c1)OCCO2	–	–	18µM	–	?	·
O=c1cc(-c2ccccc2Cl)oc2c([N+](=O)[O-])ccc(O)c12	·	·	·	–	·	·
CN(C)/C=C/c1c([N+](=O)[O-])c2ccc(O)cc2n1-c1ccccc1	–	–	–	–	–	-59
CCOc1ccc(/C=C2/SC(=S)N(C(C(=O)O)c3ccccc3)C2=O)cc1OCC (stereo unspecified)	?	–	–	–	?	–
CCOC(=O)c1ccc(N2CCOCC2)c(NC(=O)c2ccc3c(c2)OCO3)c1	–	–	–	–	–	–
O=C(Cc1ccc(S(=O)(=O)N2CCOCC2)s1)Nc1ccc(N2CCOCC2)cc1	–	–	32µM	–	–	–
CC(=O)Nc1ccc(S(=O)(=O)Nc2cc(-c3ccccc3)nn2C)cc1	–	–	–	–	–	–
C#CCOCCOCCOCCNc1nc(N2CCN(C(=O)CCCCCCCCCCNC(=O)Cn3cc(C[C@@H](C)O)nn3)CC2)nc(N2CCN(C(=O)CCCCCCCCCCNC(=O)[C@H](CO)n3cc(CCCSC)nn3)CC2)n1	–	–	·	–	–	–
